Measured values from PubChem BioAssay.
A number with no mark means an inactive call.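 Rule for the calls: active = compounds killing one labelled cell type while sparing the other, by normalised counts and ratio limits, not self-fluorescent; inactive = the rest.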

Assay: EMT-state selective cytotoxicity in co-culture – imaging, PC-3E GFP, TEM4-18 mCherry, primary screen (AID 1345086);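 note: normalised mesenchymal count divided by normalised epithelial count so high means epithelial killing; cells exposed to compound for 72 h before imaging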
Settings: PC-3E GFP / TEM4-18 mCherry co-culture, imaging cell counts; at 1 µM; actives lie on both sides; counts scaled to control wells, 1 = unselective

| SMILES | red/green cell ratio (normalised) |
| --- | --- |
| OCC(S)CS (configuration not stated) | 1.01 |
| CC(=O)O[C@@H]1CC2C(C)(C)C(=O)C3OC3[C@]2(C)C2CC[C@@]3(C)[C@H](c4ccoc4)OC(=O)C4OC43[C@@]21C (some centres not stated) | 1.04 |
| CC(=O)OC/C=C(\C)CC/C=C(\C)CC/C=C(\C)CC/C=C(\C)CC/C=C(\C)CC/C=C(\C)CC/C=C(\C)CC/C=C(\C)CCC=C(C)C | 0.99 |
| O=S(=O)(O)c1cc(N=C=S)ccc1/C=C/c1ccc(N=C=S)cc1S(=O)(=O)O | 0.86 |
| COc1ccc(-c2cc(=O)c3c(O)c(OC)c(OC)c(OC)c3o2)cc1OC | 1.15 |
| CC(=O)O[C@H]1C[C@@H](OC(C)=O)C(C)(C)C2C[C@@H](O)[C@]3(C)C(CC[C@@]4(C)[C@H](c5ccoc5)OC(=O)[C@H]5O[C@]543)[C@]21C (some centres not stated) | 0.99 |
| CC1=CC(=O)C2C(C)(C)CCC[C@]2(C)[C@@]1(O)CCc1ccoc1 (some centres not stated) | 1.02 |
| CCCCCCCCCCCCCCCC(=O)OCC(O)CO (configuration not stated) | 0.84 |
| Cc1c(S(=O)(=O)O)oc2c1C(=O)C(=O)c1c-2ccc2c1CCCC2(C)C | 0.95 |
| CC(=O)O[C@H]1CC[C@@]2(C)C(C[C@@H](OC(C)=O)[C@]3(C)C2CC[C@@]2(C)[C@H](c4ccoc4)OC(=O)[C@H]4O[C@]423)C1(C)C (some centres not stated) | 1.12 |
| CC1(C)C(=O)[C@@H]2C[C@@]3(O)C4=CC(=O)O[C@@H](c5ccoc5)[C@]4(C)CCC3C(C)(C2=O)[C@H]1CC(=O)O (some centres not stated) | 1 |
| CC(=O)O[C@H]1CC[C@@]2(C)C(C[C@@H](OC(C)=O)[C@@]3(C)C4=CC(=O)O[C@@H](c5ccoc5)[C@]4(C)CCC23)C1(C)C (some centres not stated) | 0.88 |
| O=C(O)/C=C/C=C/c1ccccc1 | 1.01 |
| CNC(C)[C@@H]1CC[C@@H](N)[C@@H](OC2[C@@H](N)C[C@@H](N)[C@H](OC3OC[C@](C)(O)[C@H](NC)[C@H]3O)[C@H]2O)O1 (some centres not stated) | 1.29 |
| O=C(O)c1cc(=O)c(O)c2c(O)c(O)c(O)cc2c1 | 0.85 |
| OC[C@H]1O[C@@H](O[C@H]2[C@H](O)[C@@H](O)[C@@H](O)O[C@@H]2CO)[C@H](O)[C@@H](O)[C@@H]1O | 1.17 |
| S=c1ccss1 | 1.04 |
| COc1cc2oc3cc(OC)c(OC)c(CC=C(C)C)c3c(=O)c2c(OC)c1CC=C(C)C | 0.95 |
| CC(=O)Oc1cc(C)c2c(c1C(OC(C)=O)OC(C)=O)Oc1c(c(C)c(OC(C)=O)c3c1C(OC(C)=O)OC3=O)OC2=O (configuration not stated) | 0.89 |

| SMILES | red/green cell ratio (normalised) |
| --- | --- |
| CC(=O)OCC(=O)[C@@]1(O)CCC2C3CCC4=CC(=O)C=C[C@]4(C)[C@@]3(F)[C@@H](O)C[C@@]21C (some centres not stated) | 0.75 |
| CC(=O)OCC(OC(C)=O)C(OC(C)=O)C(OC(C)=O)C(OC(C)=O)C(COC(C)=O)OC(C)=O (configuration not stated) | 1.06 |
| COc1ccc([C@H]2COc3c(ccc(O)c3OC)C2)c(OC)c1O | 0.9 |
| O=C1C=CC(=O)c2c(O)c(Cl)c(Cl)c(O)c21 | 1 |
| O=c1cccc2ccc(O)c(O)c2c1O | 1.04 |
| O=C(O)c1ccc2c(c1)OCO2 | 1.05 |
| COc1ccc(-c2oc3cc(OC)c(OC)c(OC)c3c(=O)c2OC)cc1 | 1.04 |
| Nc1ccc(C(=O)O)c(O)c1 (tested in a mixture with another compound) | 0.93 |
| COc1ccc(-c2coc3cc(O)ccc3c2=O)c(OC)c1 | 1.02 |
| O=c1cc(-c2ccc(O)cc2)oc2cc(O)ccc12 | 0.77 |
| C=CC(C1=CC(=O)C=CC1=O)c1ccccc1 (configuration not stated) | 0.88 |
| O=C(NC1CCCCC1)NC1CCCCC1 | 0.92 |
| COc1cc(O)c(C(=O)/C=C/c2ccc(OC)c(O)c2)c(OC)c1 | 1.01 |
| O=c1cc(-c2ccccc2)oc2cccc(O)c12 | 0.94 |
| CC(=O)Oc1cc(OC(C)=O)c2c(c1)O[C@H](c1ccc(OC(C)=O)c(OC(C)=O)c1)[C@@H](OC(C)=O)C2 | 0.85 |
| COc1ccc(/C=C/C(=O)c2cc(O)ccc2O)cc1 | 0.92 |
| Cc1cc(O)c(C=O)c2c1C(=O)Oc1c(COC(=O)/C=C/C(=O)O)c(O)c(C(=O)O)c(C)c1O2 | 1.12 |
| COc1ccc(-c2cc(=O)c3c(OC)c(OC)c(OC)cc3o2)cc1OC | 1.21 |
